PTK2B oligo ant: Pyk2 (human) oligomerization antagonism. Q293 cells, Pyk2 FERM NanoBiT luminescence; active compounds read low. z-score (the deposit names both 25 µM and 10 µM). 0.83% of 99,000 active. Q14289;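 active means Z-score of -3 or lower, scaled per plate to the spread of control and sample wells; inactive means z-score above -3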;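 further: negative z-score means lost luminescence so less FERM oligomerization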
CYP2C9 activ: CYP2C9 (human) activation; recombinant CYP2C9, luciferin-H conversion, luminescence; active compounds read high; factor 1 = untreated enzyme, 0 = blocked; activation factor at 5 µM; 1.4% of 96,000 active;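 active means activation factor of 2 or more for CYP2C9 at a 5 µM dose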;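 further: 0 = sulfaphenazole-blocked wells and 1 = vehicle-only wells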
CYP2C19 activ: increases human CYP2C19 enzyme activity | 96,000 tested, under 10 active | recombinant CYP2C19, luciferin-H EGE luminescence; active compounds read high; 0 = fully inhibited enzyme, 1 = untreated enzyme | activation factor at 5 µM;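 active means activation factor of at least 2 at 5 µM in the primary screen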;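 further: 0 = wells with 2.5 mM tranylcypromine and 1 = vehicle-only wells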
CYP2C9 inhib: human CYP2C9 inhibition; P11712; CYP2C9 Supersomes, luciferin-H conversion, luminescence; inhibition, % at 5 µM; 20% of 96,000 active;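 active means blocking of liver enzyme CYP2C9 beyond about 50% at 5 µM, limit read from the data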
CYP2C19 inhib: blocks human cytochrome P450 2C19; inhibition, % at 5 µM; 21% of 96,000 active; P33261; CYP2C19 Supersomes, luciferin-H EGE luminescence, 30 min;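 active means CYP2C19 inhibition above a set limit at 5 µM in the primary screen, cut at about 50% in these data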;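 further: plate controls were negative control wells for no effect and 2.5 mM tranylcypromine positive control for full effect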
Cav3 T inh: human Cav3.2 channel inhibition, primary screen | O95180 | Cav3.2-expressing cells, Fluo-4 calcium fluorescence FDSS; active compounds read low | B-score at 10 µM | 4% of 100,000 active | AID 449739;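 active means single-dose well whose peak fluorescence ratio is a statistical outlier from its plate by either plate-standardised score or position-corrected B-score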
An asterisk follows results filed as active; . = not tested or not shown. A selection: hits, their analogues and other compounds. The true share with any hit is near 27%.

SMILES	PTK2B oligo ant	CYP2C9 activ	CYP2C19 activ	CYP2C9 inhib	CYP2C19 inhib	Cav3 T inh
CCC(C)Nc1c2c(nc3c(-c4ccccc4)c(C)nn13)CCC2 (stereo not drawn)	-1.13	0.7	1	28.1	4.4	-0.237
S=c1[nH]nc(Cc2sc(-c3ccccc3)nc2-c2ccccc2)o1	-0.8	0.4	0.9	63.7*	14.3	.
CC1(C)Cc2c(C#N)c(NCCCO)nc(-c3ccccc3)c2CO1	.	0.4	0.8	60.9*	20.6	0.0299
CC(C)n1nnnc1-c1cc(Cl)cc(Cl)c1	0.21	1	1	3.1	3.6	-0.0557
COC(=O)c1cc(Br)c(=O)n(Cc2ccc(OC)c(OC)c2)c1	-0.07	0.5	0.5	50.7*	45.6	1.17
Cc1cccc2sc(NC(=O)CN(C)S(=O)(=O)c3ccc(Br)s3)nc12	-2.7	1.1	0.4	-11.6	61.9*	.
Cc1ccc(NS(=O)(=O)c2ccc(OCC(=O)NCc3ccco3)cc2)cc1	1.02	0.1	0.3	85.4*	75.0*	.
COc1ccc(C(=O)n2ccc(C)n2)cc1Br	.	0.8	0.4	23.6	57.0*	.
CCCC1COC(Cn2cncn2)(c2ccc(C)cc2)O1 (stereo not drawn)	0.43	0.5	0.4	49.2	58.3*	0.0721
Cc1nnc(SCC(=O)Nc2cccc(C(F)(F)F)c2)[nH]c1=O	-0.83	0.8	1.1	22.2	-5.5	-0.932
O=C(c1ccc(CS(=O)(=O)c2ccc(Br)cc2)o1)N1CCN(C2CCCCC2)CC1	.	0.2	1	77.7*	-4.3	.
Cc1cccc(NC(=O)c2cccc(Cn3cc(Br)c([N+](=O)[O-])n3)c2)c1C	0.01	0.9	0.9	8.5	6.7	0.462
COC(=O)c1[nH]c2ccc(Cl)cc2c1NC(=O)CN1CCc2cc(OC)c(OC)cc2C1	-1.04	0.1	0.1	89.4*	86.6*	0.0147
O=C(CCCSc1nc2ccccc2s1)Nc1nccs1	-0.05	0.1	0.2	87.6*	79.1*	-1.5
CCOC(=O)C(NC(=O)c1ccc(OC)cc1)(N1CCOCC1)C(F)(F)F (stereo not drawn)	-0.24	0.4	0.7	62.9*	34.9	1.99
COc1ccc(C(=O)NCC(=O)OC2CCCCC2=O)cc1 (stereo not drawn)	-0.14	1	0.2	-0.1	80.6*	-0.146
OC1(c2cccc(C(F)(F)F)c2)CCN(Cc2nnnn2CCc2ccccc2)CC1	-1.98	.	.	.	.	-5.58*
O=C(NCN1C(=O)C2C3C=CC(C3)C2C1=O)Nc1nccs1 (stereo not drawn)	-0.03	.	.	.	.	-0.203
O=C(NCCN1CCc2ccccc2C1)Nc1ccc(F)cc1	.	0.8	0.6	15.7	36.6	-0.32
CCOC(=O)C1=C(CN2CCSCC2)NC(=O)NC1c1cc(C)ccc1C (stereo not drawn)	-2.15	0.4	0.6	55.5*	37.8	0.331
Cc1cc(NC(=O)C2CCCN2C(=O)Nc2c(C)cccc2C)ccc1-n1cnnn1 (stereo not drawn)	-0.88	.	.	.	.	0.934
CN(Cc1ccccc1)C(=O)c1ccccc1NC(=O)c1ccccc1	0.42	0.9	0.6	14.0	44.6	-1.69
Cc1nn(C)cc1/C=N/NC(=S)Nc1ccccc1	-0.99	0.6	0.8	36.7	21.0	0.113
Cc1ccc(C(C(=O)NC2CCCCC2)N(Cc2cccnc2)C(=O)C2COc3ccccc3O2)o1 (stereo not drawn)	-1.28	0.7	0.6	27.8	38.7	-2.84
O=C(Nc1ccc(Cl)cc1)N(C1=NCCC1)c1ccc(OC(F)F)cc1	-0.3	0.4	0.7	61.1*	26.5	-0.376
SMILES	PTK2B oligo ant	CYP2C9 activ	CYP2C19 activ	CYP2C9 inhib	CYP2C19 inhib	Cav3 T inh
Cc1oc2cc(O)cc(O)c2c(=O)c1-c1ccc2c(c1)OCCCO2	-3.36*	1.3	0.7	-33.7	25.1	-3.48
COC(=O)CNC(=O)c1ccccc1C	0.01	1	1	-3.7	-3.5	0.104
CCn1c(=O)cc(OCC(=O)N2CCN(c3cccc(C(F)(F)F)c3)CC2)c2ccccc21	-1.46	1.2	0.5	-24.7	46.0	-4.12
CCNC(=S)NNC(=O)c1cc(C2CC2)nc2ccccc12	1.16	0.5	1.1	50.9*	-11.0	.
O=C(CN1CCOc2ccccc21)N1CCN(c2cccc(Cl)c2)CC1	.	.	.	.	.	-1.39
COC(=O)c1ccccc1NC(=O)CN(c1ccc(OC)cc1)S(C)(=O)=O	-1.24	.	.	.	.	0.609
Cc1nnc(NC(=O)CSc2nc3ccccc3o2)s1	-0.81	.	.	.	.	1.54
